# Assay outcomes (PubChem)
# A selection: hits, their analogues and other compounds. The true share with any hit is near 2.3%.
# HTT cytoprotect = cytoprotection in Huntington HTT-Q103 PC12 cell model; PC12 HTT-Q103 induced, cytoprotection, ATP luminescence, 40 h; Potency, µM (highest dose often 56.4 µM), without a hit: cytoprotection (ATP increase), actives largely listed as activators; 230,000 compounds, 0.14% hits; AID 1471; also: potency is read from the fitted curve at half-maximal effect; % of control where 0% means no effect; nearly all actives have a fitted effect of over 45% in size
#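 Readout: ATPlite luminescence (ATP level). Model: stable PC12, inducible Htt exon1 Q103-GFP. Inducer: tebufenozide, 100 nM final. Compounds: dose series. No G418 in medium.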
# GoLoco inh red = inhibitors of human Gai1-RGS12 GoLoco interaction (red fluorophore); Potency, µM (titrated, usually from 61.6 µM), for the others: top-dose activity, negative = inhibition, most hits filed as inhibitors; Gai1:RGS12 GoLoco peptide FP, rhodamine, 10 min; 230,000 compounds, 0.44% hits; active = well fitted inhibition curve with a large enough effect, not every such curve was filed as active; inactive = no such curve, though single readings can be large or run the other way; also: potency is read from the fitted curve at half-maximal effect; % is scaled to controls: 0 for no effect and ±100 for the full control effect; nearly all actives have a fitted effect of over 30% in size
# Target sequence (P63096 whole entry, looked up): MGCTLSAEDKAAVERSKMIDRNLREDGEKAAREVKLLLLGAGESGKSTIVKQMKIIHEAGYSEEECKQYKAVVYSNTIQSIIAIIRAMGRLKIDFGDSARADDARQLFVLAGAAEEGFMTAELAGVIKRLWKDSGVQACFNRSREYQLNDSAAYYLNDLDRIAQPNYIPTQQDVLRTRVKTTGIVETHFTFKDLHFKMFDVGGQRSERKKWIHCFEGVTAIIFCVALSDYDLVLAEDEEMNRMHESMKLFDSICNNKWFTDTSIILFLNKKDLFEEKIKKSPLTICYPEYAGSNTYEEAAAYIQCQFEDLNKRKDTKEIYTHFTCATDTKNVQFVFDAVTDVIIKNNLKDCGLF
# FBPA coupling cs = counter-screen for Giardia aldolase inhibitors: coupling enzyme system; 290,000 compounds, 0.67% hits; activity change, negative = inhibition, % at 58.2 µM, hits read low; AID 2472; coupling enzyme system counterscreen, AmpLite Red fluorescence; in the data active = activity change below about -30%; also: % is scaled to controls: 0 for no effect and ±100 for the full control effect
#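 Final compound at 57.5 uM, incubated 10 min at RT with coupling enzyme reagent (glyceraldehyde-3-phosphate), then 20 min with substrate and AmpLite Red detection. Fluorescence read at 525/598 nm; tests interference with the coupling assay, not aldolase inhibition.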
# KDM4E inh = JMJD2E (human) inhibition; B2RXH2; JMJD2E catalytic domain, FDH-coupled NADH fluorescence (FDH is formaldehyde dehydrogenase); Potency, µM (highest dose often 57.1 µM), inactives show top-dose activity change, negative = inhibition, hits mostly inhibitors; 230,000 compounds, 1.6% hits; AID 2147; active = well fitted inhibition curve with a large enough effect, not every such curve was filed as active; inconclusive = small, poorly fitted or top-dose-only effect, or another doubt; inactive = no such curve, though single readings can be large or run the other way;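 also: potency is read from the fitted curve at half-maximal effect; 0% = wells with enzyme and -100% = buffer wells without enzyme; nearly all actives have a fitted effect of over 50% in size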
# Target sequence (B2RXH2 1-337 limits assumed): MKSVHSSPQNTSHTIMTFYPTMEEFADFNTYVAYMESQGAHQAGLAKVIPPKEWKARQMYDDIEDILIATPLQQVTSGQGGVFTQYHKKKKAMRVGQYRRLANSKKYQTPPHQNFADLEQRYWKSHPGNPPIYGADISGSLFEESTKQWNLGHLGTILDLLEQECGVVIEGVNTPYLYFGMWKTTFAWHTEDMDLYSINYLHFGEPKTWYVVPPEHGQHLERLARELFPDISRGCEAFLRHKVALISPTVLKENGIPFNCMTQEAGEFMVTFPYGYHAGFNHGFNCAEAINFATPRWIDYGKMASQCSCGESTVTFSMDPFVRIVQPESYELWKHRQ
# VDR inhibitor = vitamin D3 receptor (human) inhibition; VDR-SRC2-3 peptide fluorescence polarization, 2 h; Potency, µM, for the others: max response, negative = inhibition, usual class: inhibitors; AID 504847; 400,000 compounds, 0.93% hits; also: potency is read from the fitted curve at half-maximal effect; % is scaled to controls: 0 for no effect and ±100 for the full control effect
#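 Reagent solutions, kept cold and dark, are dispensed first; compounds are then pinned in at 23 nl, plates briefly spun, and incubated 2 h at ambient temperature. Inhibition of VDR–SRC2-3 peptide binding is read by fluorescence polarization.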
# HTT aggregate = inhibitors of mutant huntingtin aggregate formation in PC12 cells | Potency, µM (titrated, usually from 46.1 µM), for inactives: at the top dose activity change, negative = inhibition, actives largely listed as inhibitors | PC12 HttQ103-GFP aggregates, Acumen cytometry, 40 h | 220,000 compounds, 1.1% hits; also: potency is read from the fitted curve at half-maximal effect; % is scaled to controls: 0 for no effect and ±100 for the full control effect; nearly all actives have a fitted effect of over 60% in size
#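 PC12/HTTQ103-GFP, ecdysone-inducible; teb 100 nM; cpd qHTS titration; GFP aggregates read on laser cytometer, Ex 488/Em 500-530 nm.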
# * hit, by the source's call; ? = inconclusive; · = no result shown; ! = not active in a repeat; [ ] = another dose, or the depositor's remark. Unless noted, calls follow the shape of the dose curve; as a rule, active = well fitted curve in the direction sought with a large enough effect; inconclusive = small, poorly fitted or top-dose-only effect, or another doubt; inactive = no such curve, though single readings can be large; an effect the other way counts as inactive or inconclusive.
SMILES,HTT cytoprotect,GoLoco inh red,FBPA coupling cs,KDM4E inh,VDR inhibitor,HTT aggregate
C=Cc1ccc(Cn2c(C(=O)O)c(CNCc3ccc(F)cc3)c3ccc(C)cc32)cc1,·,·,·,·,0%,·
CCCCn1c(SCc2ccc(Cl)cc2)nc2c1c(=O)[nH]c(=O)n2C,0%[10 µM],-6%,2,-1%,89µM*,-13%
COc1ccccc1N1CCN(c2ccc(-c3nc(-c4ccccc4)no3)cc2[N+](=O)[O-])CC1,·,·,·,·,9%,·
COc1cc2oc(=O)c3c4c(cc5ccc(c1CCN(C)C)c2c53)OCO4,-88%,1%,-15,?,40µM*,·
CN(C)CCn1c(C(=O)Nc2ccccc2)cc2ccccc21,38%,·,0,5%,-3%,3.2µM*
COc1c(C2=CC(=O)N(C)C2=O)c2c(n1C)C(=O)c1ccccc1C2=O,14µM*,-14%,-35*,-16%,13µM*,·
C=CCOc1ccccc1CNc1ccc2c(c1)OCCO2,-168%,-1%,-37*,?,-4%,14µM*
COc1cc(/C=C2\SC(=O)N(CC(=O)Nc3cccc(C)c3)C2=O)cc([N+](=O)[O-])c1O,19%,4%,1,-2%,71µM*,-26%
O=C(CN1C2=NCCN2c2ccccc21)c1ccc(Br)cc1,-16%[10 µM],-1%,2,5%,5%,14%
COc1ccc(/C=N/Nc2ncc(Br)cn2)c(OC)c1,3.5µM*,10%,0,-9%,-26%,?
O=C(NNC(=O)c1ccc(Br)s1)c1cccc(Cl)c1,·,·,·,·,-13%,·
Fc1ccc(F)c(C2=NNC(=Nc3ccccc3F)SC2)c1,·,17%,1,4%,-26%,8%
Cc1ccc(N2C(S)=C(C#N)C(=O)NC23CCCCC3)cc1,-21%[10 µM],-16%,5,-3%,32µM*,-2%
O=c1c2cccc(Cl)c2nc2n1Cc1ccccc1-2,-2%[10 µM],-19%,2,-7%,79µM*,-1%[9.22 µM]
O=C(CCl)N1c2ccccc2Oc2ccc3ccccc3c21,·,·,·,·,20µM*,·
CCCc1nnc(SCC(=O)Nc2cccc(C(F)(F)F)c2)o1,·,·,-13,·,-6%,·
O=c1c2cc(-c3ccccc3)sc2nc2n1CCC2,-4%[10 µM],0%,1,35µM*,·,-20%
O=C(/C(=C/c1cccnc1)n1ccnc1)c1ccc(Cl)cc1Cl,16%[10 µM],7%,0,1%,50µM*,8%[9.22 µM]
C=C(CO)[C@H]1Cc2c(ccc3c2O[C@H]2COc4cc(OC)c(OC)cc4[C@@H]2C3=O)O1,2%,·,·,·,·,·
O=C(c1ccco1)N1CCC[C@@]2(CCN(c3cccc(-c4ccccc4)c3)C2)C1,4%,25%,0,·,28µM*,·
O=C(N/C(=C\c1cccc(Br)c1)C(=O)N1CCOCC1)c1ccco1,·,·,-1,·,-24%,·
CNCc1ccccc1Sc1cccc(O)c1,·,2%,0,8%,11%,-3%
O=C(CSC1=NCCS1)N1CCN(c2ccc(Cl)cc2)CC1,6%,-1%,0,5%,?,-4%
O=C(O)c1ccc(NC2=C(n3nnc4ccccc43)C(=O)c3ccccc3C2=O)cc1,12%[10 µM],-1%,-33*,-11%,13%,2%[9.22 µM]
COc1cccc2c1C(=N)c1c(O)c3c(c(O)c1C2=O)C[C@](O)(C(C)=O)C[C@@H]3O[C@H]1C[C@H](N)[C@@H](O)[C@H](C)O1,-75%[10 µM],0%[14.2 µM],·,·,·,·
SMILES,HTT cytoprotect,GoLoco inh red,FBPA coupling cs,KDM4E inh,VDR inhibitor,HTT aggregate
CCCCCCN(C(=O)CCCCCN1C(=O)NC(c2ccc(-c3ccccc3)cc2)C(C(=O)OCc2ccccc2)=C1C)C(C)C(=O)NCCCC (centres undefined),-68%,7%,-4,35µM*!,·,-8%
O=c1cc(O)c2ccc(O)cc2o1,4%[10 µM],6%,0,?,-6%,5%[9.22 µM]
CC(=C\c1ccccc1)/C=C1/SC(=S)N(CCCC(=O)O)C1=O,·,·,9,·,79µM*,·
CN(Cc1ccco1)c1ccnc(-c2cccc(NS(C)(=O)=O)c2)n1,-46%,8%,-1,-5%,?,·
c1ccc2c(CN3CCN(Cc4c[nH]c5ccccc45)CC3)c[nH]c2c1,3%[10 µM],8%[14.2 µM],·,·,·,·
Cc1cccc(N2CCN(C(=O)Cc3cn(C)c4ccccc34)CC2)c1C,-1%,-23%,5,1%,20µM*,?
CC(C)(C)OC(=O)N1CCC(c2c(C(=O)NCC3CCN(C4CCCC4)C3)cnn2-c2ccccc2Cl)CC1 (centres undefined),·,·,-8,·,-20%,·
Cc1cccc(-c2nsc(SCC(=O)NCc3ccco3)n2)c1,-12%,-7%,-1,-4%,-8%,4%
CC1Cc2ccccc2N1Cc1cc(=O)c(OCC(=O)NCCc2ccccc2)co1 (centres undefined),·,·,·,·,-19%,·
Cn1c(=O)c2cc(NCc3ccccc3)nnc2n(C)c1=O,21%,-132%,-59*,-2%,0%,15%
Cc1cc(C(=O)NCCCC(=O)O)c(C)o1,3%,5%,1,2%,13%,3%
Cc1cc2c(NC(=O)Nc3ccccc3)cccc2nn1,-6%[10 µM],-2%,-42*,?,-7%,24%[9.22 µM]
Cc1nnc(SCC(=O)Nc2nsc(-c3ccccc3)n2)s1,-3%[0.074 µM],10%,-6,-8%,2%,13µM*
COc1cc(/C=C2/SC(=S)NC2=O)ccc1OS(=O)(=O)c1ccc(C)cc1,-2%[10 µM],27%,6,3%,50µM*,?
Cc1c(Cc2ccccc2)c(=O)oc2c(O)c(O)ccc12,-83%,13%,-18,3.2µM*,6%,?
Cc1ccc(Cn2c(C(C)NC(=O)c3ccccc3)nc3ccccc32)cc1 (centres undefined),·,·,·,·,7%,·
CN1CCCc2cc(C=O)ccc21,9%[1.9 µM],-17%,-4,-4%,6%,-7%
Cc1ccc(CNC(=O)C(Cc2ccccc2)NS(=O)(=O)c2ccc(Br)s2)cc1 (centres undefined),·,19%,0,-5%,-4%,25µM*
O=C(O)CC(CC(=O)O)C(=O)O,-15%[10 µM],5%[14.2 µM],·,·,·,·
CCCCC1(Cc2ccc([N+](=O)[O-])cc2)C(=O)N(c2ccccc2)N(c2ccccc2)C1=O,25%[10 µM],-24%,-3,3%,-14%,10µM*
COc1ccc(NC(=S)NCCN2CCC(C)CC2)cc1Cl,-16%,12%,-47*,8%,?,5%
Cc1ccc(OCCC(=O)Nc2cc(S(=O)(=O)N3CCOCC3)ccc2N2CCCC2)cc1,·,·,·,·,8%,·
CC1=C(C)CS(=O)N(c2ccc(S(N)(=O)=O)cc2)C1 (centres undefined),?,-9%,-1,5%,7.9µM*,-27%
